Assay results published in the supplement of paper PMC11417369.
In all, about 25,000 sequences were measured (“ln(normalized median fluorescence intensity)”: median about 9.7, highest 2% from about 11 on). The entries come from a sample that favours the highest values as a whole.

tested on: PfAP2-HC AP2 domain (GST-tagged); experiment: gcPBM binding intensity (ln(normalized median fluorescence intensity)); higher = stronger DNA binding
Outline: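 For binding intensity, the highest Masliner-normalised natural-log median intensity across replicate spots of either probe orientation was taken. Protein bound to the array was stained with Alexa488 anti-GST antibody and scanned at 488 nm. The protein, GST-tagged P. falciparum DNA-binding domains from E. coli at about 25 μg on average, had been applied for 1 h to an Agilent 4 × 180k array of primer-extended double-stranded 36-bp intergenic genomic probes and negative controls.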

Row | Sequence | gcPBM binding intensity (ln)
1 | TAAGAAATAAATAGTACACACATAGACACCCACCCA [CACACA_site8429] | 11.3
2 | GAAAAGTATAAAAAACGTACAAGTTTTATTTTCACA [XGTACX_site4604] | 9.58
3 | AAAAAAAAAAAACACACACACACATACAAAATATAT [CACACA_site1448] | 11.3
4 | TATACATAGATATATACACACATATATTTATATACA [CACACA_site6328] | 9.92
5 | CAAGCACACGGACACACACACACACGCGCACGCACA [CACACA_site6307] | 11.3
6 | CAAGAAACAGTGATACGTACACATATATATATATAT [XGTACX_site3229] | 9.91
7 | ATATTATATAAATACACACACACATGCATGCACATA [CACACA_site4236] | 11.2
8 | GTATTACAACGACACACACACCTATATATCATAGTA [CACACA_site7877] | 10.5
9 | TATTTATATAGACACACACACATATATTTATATTTT [CACACA_site7240] | 10.4
10 | AAAAAATAGTGGTATGCATGTCCCTTGTATTTTCTT [TGCATGCA_site587] | 9.63
11 | TAACTTAAATAATACATACACACATGTACATACAGA [CACACA_site1594] | 10.2
12 | TCATAGTATAAACACACACACACACCCATATATATA [CACACA_site8512] | 11
13 | AAAAAAAAAAAAAAGACACACATATATATATATATA [CACACA_site633] | 9.63
14 | GAGAACATTGATACACGTACATAAGTTATAAGTATT [XGTACX_site7665] | 9.71
15 | TGTTTTTAAAAAAAAAAAAAATCACACCGGCAGGTA [CACACA_negctrl_site1437] | 9.49
16 | CATATACACGAACACACACACATATATATATATATA [CACACA_site4437] | 10.5
17 | TATATATACAGACACATACACACAAATAAAAAAACA [CACACA_site3413] | 10.3
18 | TTTGTGTGTGCGTGTGCATGTTGTTTTTTTCTATAA [TGCATGCA_site17] | 11.7
19 | GTAATACACAGACACACACACATACACATATTTATA [CACACA_site7313] | 10.5
20 | TTTTAATTAAAACACACACACACATATATATATATA [CACACA_site2291] | 10.6

Row | Sequence | gcPBM binding intensity (ln)
21 | TGATCAGATAGACACACACACAAAAAAAAAAAAAAA [CACACA_site7805] | 10.1
22 | TATATTATCAAAATGGTGCAATAATTTCTATATTAT [GTGCAC_site9772] | 9.49
23 | AACAAATACAGACACACACACACACCCAAAAAAAAA [CACACA_site515] | 10.9
24 | TATACAGATAAATACACACACATATATATATATATA [CACACA_site4178] | 9.86
25 | AAGAAAAAATGATGAATAGAGATCAAATCTATATAT [TGCATGCA_negctrl_site29] | 9.65
26 | AATATAGATACATATACACACACACCCATACATATA [CACACA_site9137] | 10.6
27 | CATACACCCGGACACACACACACACCCATATATAAT [CACACA_site4494] | 10.5
28 | ATAATCCTGAAACACACACACACACCCATAAATAAA [CACACA_site481] | 11.1
29 | AAGCAAACATATTAATGTACACACACCCACACACAA [XGTACX_site5806] | 11.1
30 | CATACATACAGACACACACACATATATATATATATA [CACACA_site2920] | 10.7
31 | ATTCATTCATATGTTACACACACACCCACCCATAAA [CACACA_site9066] | 10.1
32 | TTTAAAAAAAAAAAAAAAAATTAAATGAATTATTAA [CACACA_negctrl_site1121] | 8.95
33 | AATATAAAAATGTTTACACACACACCGAAATATATT [CACACA_site8800] | 11.2
34 | CAAAAGGATATGCACACACACACACGGATATTTATA [CACACA_site7099] | 11.4
35 | TTAAAAAAAAAACACACACACATACACATATATATA [CACACA_site3299] | 11.1
36 | TATAAATAAATTTATACACACACACCCATATATATA [CACACA_site8183] | 10.3
37 | TTGTAAGAAAAACACACACACACATATATATATATA [CACACA_site795] | 10.3
38 | AGAACAATTCTGTGGTGTACCAAAAAAAATTTAATT [XGTACX_site8082] | 9.8
39 | AAGAAAAAAAAAATTACACACTGCGCAGATACACAA [CACACA_site1289] | 9.86
40 | CACAAGAAAATTCACACACACACATATATATATATA [CACACA_site3880] | 10.9

Row | Sequence | gcPBM binding intensity (ln)
41 | AAAAAACAAAAACACACGCACACAAAAAAAAAAAAA [CACACA_site802] | 10.2
42 | AGGATACACGGACACACACACATATATATATATATA [CACACA_site4654] | 10.6
43 | TATATATATATATACACACACACACCCCAAAGCGTA [CACACA_site64] | 11.1
44 | TATAAATATACAAACACACATACAAACATATATATA [CACACA_site1120] | 10.2
45 | CTATATGTTAAATTCTCACACATTATTACAATTTAA [CACACA_site5979] | 9.67
46 | AAAAAACAAAAAAAAAAAAAAATAATACAATATAAT [CACACA_negctrl_site1630] | 9.56
47 | TATTTATTAAAACACACACACACACCCACAAAATAA [CACACA_site241] | 10.5
48 | TAAAAGGATACATATACACACATATATATATATATA [CACACA_site2791] | 9.85
49 | ATCAAAAGAAAACACACACACATACAGATATATATA [CACACA_site5974] | 11.2
50 | CATACATACAAACACACACACACACCGATATATATA [CACACA_site8952] | 10.7
51 | ATAAAAAAAGGACACACACACATATATATATATATA [CACACA_site5662] | 10.8
52 | CTCAACATATACGTAACACACATATAAATATAAATA [CACACA_site7749] | 9.89
53 | AAATCATGTTGAAGGGGTACAAAATATGTAATGTTG [XGTACX_site6222] | 9.82
54 | TATTTATATTTATATACACACATACATATTTATATT [CACACA_site6535] | 9.93
55 | AATACATGCTTATTTTAACACACAAATGGTAGTAAT [CACACA_site8154] | 9.83
56 | TTTCCCTTGTTGTAAACATGCACAATATTTAGGTAT [TGCATGCA_site49] | 9.75
57 | ACTAATATGTATATATATATATATATATATATATAT [CACACA_negctrl_site141] | 9.58
58 | TGACATAAATTTAATACACACACAAAGAAAAAAAAA [CACACA_site9354] | 10.2
59 | ATAATGTAAAATAAATGTACGCAATATATAAAAAAT [XGTACX_site5747] | 10.1
60 | AATACACGCAAACACACACACACACCCACATATATA [CACACA_site638] | 10.8
